Screen size: about 3,000 compounds; about 1,800 (60%) were called active. So high a share suggests a set chosen from earlier hits. Not all results are given here. A number with no mark means an inactive call.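 Rule for the calls: active = activation at or above a set limit, or at least 3 SD above the negative control mean; inactive = the rest.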
What follows are compounds tested against Nuclear receptor subfamily 1 group D member 1 (Homo sapiens) (UniProt P20393) (assay: modulators of Rev-erb alpha DNA binding, confirmation, biochemical, FITC-DNA, fluorescence polarization, single point (AID 1259319;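 note: 0% = 35 nM protein with DMSO and 100% = 750 nM protein high control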)). Conditions: 90 min, at 25 µM, active compounds read high.
Sequence of Nuclear receptor subfamily 1 group D member 1 (Homo sapiens) (P20393 whole entry, looked up): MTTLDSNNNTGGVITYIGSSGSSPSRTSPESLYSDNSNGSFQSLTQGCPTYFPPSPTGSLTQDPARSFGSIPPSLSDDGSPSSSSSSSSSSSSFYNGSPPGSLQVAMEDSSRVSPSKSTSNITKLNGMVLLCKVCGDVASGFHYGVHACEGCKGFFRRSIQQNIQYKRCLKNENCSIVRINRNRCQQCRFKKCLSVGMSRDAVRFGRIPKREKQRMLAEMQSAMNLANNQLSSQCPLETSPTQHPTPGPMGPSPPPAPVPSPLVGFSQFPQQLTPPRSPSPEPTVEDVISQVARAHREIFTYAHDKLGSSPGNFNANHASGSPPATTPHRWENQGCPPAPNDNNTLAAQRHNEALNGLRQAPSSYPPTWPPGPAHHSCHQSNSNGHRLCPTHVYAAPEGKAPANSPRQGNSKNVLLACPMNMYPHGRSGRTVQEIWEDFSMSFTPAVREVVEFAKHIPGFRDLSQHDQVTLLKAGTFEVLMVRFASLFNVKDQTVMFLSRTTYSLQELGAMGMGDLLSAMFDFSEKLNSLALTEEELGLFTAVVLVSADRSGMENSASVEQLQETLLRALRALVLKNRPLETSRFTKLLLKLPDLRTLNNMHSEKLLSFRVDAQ
`Cc1ccc(-n2c(SCC(=O)NCCC3=CCCCC3)nc3n[nH]c(C)c3c2=N)cc1Cl` gave an activation of 14.5%. `COc1cc2c(cc1NC(=O)CN1CCN(S(=O)(=O)c3ccc(F)cc3)CC1)oc1ccccc12` gave an activation of 3.46%. In the case of `O=C(COC(=O)c1ccccc1SCC(=O)NC1CCCCC1)NC1CCCCC1`, the activation is reported as 86.9% (active). `CCOC(=O)c1c(NC(=O)CN2C(=O)NC3(CCC(C)CC3)C2=O)sc(C)c1CC` (stereo unspecified) was tested, and the activation was 11%. `CCN1/C(=C\c2ccc3ccccc3[n+]2CC)Sc2cc(C)ccc21` was tested, and the activation was 67.5% (active). Work on `CCOc1cc(-c2cc(-c3ccc(OC)cc3)nc(N)c2C#N)ccc1O` yielded an activation of 13.9%. For `COC(=O)c1ccc(NC(=O)c2cc(Cl)ccc2OC)cc1`, the activation was 32.8% (active). In the case of `CCOC(=O)c1sc(NC(=O)CCN2CCOCC2)c(C(=O)OCC)c1C`, the activation is reported as 5.98%. With `Cc1ccc(-n2nc3cc(C)c(NC(=O)c4cccnc4)cc3n2)cc1` the activation was 0.139%. Compound `CCOC(=O)C1=C(c2ccccc2)O/C(=C(/C(=O)OC)C(F)(F)F)S1` has an activation of 0.229%. In the case of `CCC(C(=O)NC1CCCC1)N(C(=O)c1snc(C(N)=O)c1N)c1ccc2c(c1)OCCO2` (stereo unspecified), the activation is reported as 20.2% (active). With `CCn1c(SCC(=O)Nc2cccc(F)c2)nnc1-c1cc2cc(Br)ccc2o1` the activation was 26.2% (active). In the case of `CCCNC(=O)Nc1ccc2c(c1)C(=O)N(C)[C@H]1CC[C@H](CC(=O)NCC3CCCCC3)O[C@@H]1CO2`, the activation is reported as 63.1% (active). For `N#Cc1ccccc1Sc1ccccc1C(=O)OCC(=O)NC1CCCCC1`, the activation was 35.9% (active). In the case of `COc1nc(-c2ccc(Cl)cc2)ccc1-c1noc(-c2cccs2)n1`, the activation is reported as 46.9% (active). For `COc1ccc(-n2nc3c(N4CCC(C(=O)NCc5ccccc5)CC4)nnc(C)c3c2C)cc1`, the activation was 32.9% (active). `CN1/C(=c2/s/c(=C3/C(=O)N(c4ccccc4)NC3=Nc3ccccc3)n(C)c2=O)C(C)(C)c2ccccc21` was tested, and the activation was 29.8% (active). With `CN(C)c1ccc(/C=C2\NC(=S)N(Cc3ccccc3)C2=O)cc1` the activation was 37.3% (active). For `N#Cc1c(N)nc2c3c(sc(=N)c2c1N)NC(=O)CC3c1ccccc1Cl` (stereo unspecified), the activation was 35% (active). For `Cc1nc(N2CCN(c3ccccn3)CC2)c2c(C)c(C(=O)Nc3ccc(F)c(Cl)c3)sc2n1`, the activation was 17.3%. `COc1ccc(C(=O)Nc2cccc(NC(=O)c3ccc(OC)cc3OC)n2)c(OC)c1` gave an activation of 4.36%. `CCOC(=O)c1ccc(NC(=S)N2CCN(c3ccccn3)CC2)cc1` showed an activation of 12.8%. For `COc1ccccc1CC1(C)C(=O)Nc2ccc(OC(F)(F)F)cc21` (stereo unspecified), the activation was 60.9% (active). `Cc1ccc(S(=O)(=O)c2nnn3c2nc(N2CCN(c4ccccn4)CC2)c2ccccc23)cc1` was tested, and the activation was 65.4% (active). Work on `CCOC(=O)c1ccc(NC(=O)c2c(NCc3ccccc3)[nH]c(=O)[nH]c2=O)cc1` yielded an activation of 1.79%. `Cc1c(-c2ccccc2)nc(N)c(C#N)c1-c1cccs1` gave an activation of 16.4%. `COc1ccc(C)cc1Nc1nc(C)nc2c1oc1ccccc12` was tested, and the activation was 28.2% (active). In the case of `CCOC(=O)c1c(C)oc2cc(Br)c(OCC(N)=O)cc12`, the activation is reported as 40.3% (active). In the case of `Fc1ccc(CNc2nc3ccccc3n3nnnc23)cc1`, the activation is reported as 27% (active). `COc1ccc(S(=O)(=O)N2CCOCC2)cc1C(=O)Nc1nc2ccccc2s1` was tested, and the activation was 20.7% (active). In the case of `Cc1nn(C)cc1N1C(=O)c2cccc3c(N)ccc(c23)C1=O`, the activation is reported as 181% (active). In the case of `Cc1cc(C)c(/C=C2\C(=O)Nc3ccccc32)[nH]1`, the activation is reported as 32.5% (active). In the case of `CCN(CC)c1ccc2cc(C(N)=O)/c(=N\NC(=O)c3ccncc3)oc2c1`, the activation is reported as 25.4% (active). With `COc1ccccc1N1CCN(CC(=O)Nc2ccnn2C2CCCC2)CC1` the activation was -5.83%. For `Cn1c(=O)n(C)c2cc(/C=N/NC(=O)c3cccc(Br)c3)ccc21`, the activation was 8.29%. With `Cc1nc(SCC(=O)Nc2cc(C)on2)c2c3c(sc2n1)CCCC3` the activation was 43.7% (active). `CCOC(=O)c1sc(=NC(=O)c2ccc(Br)cc2)n(C)c1C` was tested, and the activation was 26.1% (active). For `COc1ccc(-n2ncc3c(N4CCc5ccccc54)ncnc32)cc1`, the activation was 40.6% (active). In the case of `CN1C(=O)c2cccc3c(N)ccc(c23)C1=O`, the activation is reported as 225% (active). In the case of `CN1/C(=C\C=C2\N=C(c3ccc(F)cc3)OC2=O)C(C)(C)c2ccccc21`, the activation is reported as 5.84%. With `N#Cc1c(-c2ccc(F)cc2)cc(C2CC2)nc1SCC(=O)c1cccs1` the activation was 65.1% (active). `CCOc1cccc(C(=O)Nc2nnc(-c3cccs3)s2)c1` was tested, and the activation was -1.11%. In the case of `COc1cc(OC)c(N2CC(C(=O)Nc3cc(Cl)ccc3N3CCOCC3)CC2=O)cc1Cl` (stereo unspecified), the activation is reported as 1.79%. For `CS(=O)(=O)c1ccc2nc(NC(=O)c3ccc(N4CCCC4=O)cc3)sc2c1`, the activation was 18.3% (active). With `CCOc1nc(-c2ccc(OC)cc2)ccc1-c1noc(-c2cc(OC)c(OC)c(OC)c2)n1` the activation was 22.3% (active). `CSc1ccc(-c2c(C#N)c(N)nc3c2c(C)nn3-c2ccccc2)cc1` gave an activation of 7.01%.
